Screens from PubChem BioAssay.
An excerpt weighted towards active compounds, which were near 0.41% of everything screened.
TRPV1 ag = HTS Assay for Compounds that Act as Agonists of the Vanilloid Receptor 1; AID 540275, 2011; 320,000 compounds, 0.19% hits; TRPV1-expressing cells, Fluo-8 calcium influx, agonist mode; Transient receptor potential cation channel subfamily V member 1 (Homo sapiens), Q8NER1; activation, % at 8.33 µM; in the data active = activation above about 80%; inconclusive = between about 30% and that limit
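Fluo-8 calcium influx in TRPV1-expressing cells, kinetic read (ex 480/em 520 nm). Compound added and read 3 min for agonist activity, followed by capsaicin at EC20 final and 2 min further read for enhancement.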
LDHA inh = qHTS assay for inhibitors of human lactate dehydrogenase; L-lactate dehydrogenase A chain (Homo sapiens), P00338; purified LDHA, NADH/diaphorase-resazurin fluorescence; stronger effect = lower value; activity change, % (values are at about 110 or 230 µM); 480,000 compounds, 0.15% hits; AID 1347041, 2019; in the data active = activity change below about -30%; inconclusive = mostly about -25% to -30%
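LDH5 2 nM; NADH 0.06 mM, pyruvate 0.2 mM; 200 mM Tris pH 7.4, EDTA, Tween-20; 5 min RT. Detection: diaphorase 0.133 mg/mL + resazurin 37 µM, fluorescence ex540/em590 at 0 and 20 min; normalized to enzyme-free and DMSO wells.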
TRPML1 agonist = qHTS for Agonists of the Human Mucolipin Transient Receptor Potential 1 (TRPML1); Mucolipin-1 (Homo sapiens), Q9GZU1; TRPML1-expressing cells, Ca2+ dye fluorescence, FDSS; activation, % (no concentration beside the values); 410,000 compounds, 0.12% hits; AID 624414, 2012; in the data active = activation above about 50%; inconclusive = mostly about 30% to 49%
Target sequence (Q9GZU1 whole entry, looked up): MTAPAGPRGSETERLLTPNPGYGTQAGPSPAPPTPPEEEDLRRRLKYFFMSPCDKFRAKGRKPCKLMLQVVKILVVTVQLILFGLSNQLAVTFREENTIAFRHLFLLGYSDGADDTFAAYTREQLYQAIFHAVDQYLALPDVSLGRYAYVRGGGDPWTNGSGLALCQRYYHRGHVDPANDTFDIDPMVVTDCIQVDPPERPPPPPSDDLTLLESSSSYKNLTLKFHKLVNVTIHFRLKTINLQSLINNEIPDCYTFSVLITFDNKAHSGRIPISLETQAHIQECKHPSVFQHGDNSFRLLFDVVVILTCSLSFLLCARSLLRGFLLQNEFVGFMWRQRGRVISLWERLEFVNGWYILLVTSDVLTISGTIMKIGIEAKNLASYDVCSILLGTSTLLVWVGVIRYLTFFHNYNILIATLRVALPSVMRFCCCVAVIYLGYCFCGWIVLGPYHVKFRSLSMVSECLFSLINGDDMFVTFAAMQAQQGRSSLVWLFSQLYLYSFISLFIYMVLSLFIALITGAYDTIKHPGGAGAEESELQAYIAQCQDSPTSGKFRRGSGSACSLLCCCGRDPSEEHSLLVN
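Tetracycline-induced TRPML1-DL cells are seeded and incubated overnight before loading with a no-wash Ca2+ dye and quencher. Agonist activity is taken from the 110 s fluorescence read following compound pin-transfer on an FDSS, before EC80 54-4 challenge.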
TRPV1 PAM = HTS Assay for Compounds that Act as Potentiators of the Vanilloid Receptor 1; Transient receptor potential cation channel subfamily V member 1 (Homo sapiens), Q8NER1; TRPV1-expressing cells, Fluo-8 calcium influx, capsaicin EC20 potentiation; potentiation, % at 8.33 µM; 320,000 compounds, 0.02% hits; AID 540277, 2011; in the data active = potentiation above about 80%; inconclusive = between about 30% and that limit
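Cells expressing TRPV1 were dye-loaded with Fluo-8 and read kinetically: 10 s baseline, 3 min after compound (agonist portion), then 2 min after EC20 capsaicin (allosteric enhancer portion). Calcium-bound dye fluorescence at 480/520 nm.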
TRPML1 inh = qHTS for Inhibitors of the Human Mucolipin Transient Receptor Potential 1 (TRPML1). 390,000 compounds, 0.02% hits. TRPML1-inducible cells, Ca2+ dye fluorescence, FDSS; stronger effect = lower value; inhibition of EC80 agonist-evoked calcium signal. activity change, negative = inhibition, % (concentration not given with the values). Mucolipin-1 (Homo sapiens), Q9GZU1; in the data active = activity change below about -50%; inconclusive = between about -30% and that limit;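 also: stimulus is agonist 54-4 at its EC80 concentration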
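TRPML1-DL cells, Tet-induced overnight (~16 h, 37 °C) at 1,500 cells/well, were loaded with Ca8 no-wash dye plus quencher for 45-90 min at room temperature. Compounds were pinned during FDSS kinetic reading; agonist 54-4 at EC80 (4 uM final) then added.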
Each line names hits and unclear results; the compound was inactive in the other large screens.

Cc1ccc(/C=C2\C(=O)NC(=S)N(c3ccccc3F)C2=O)s1	LDHA inh -33
CN1C(=O)C(=Cc2ccccc2OCc2ccccc2Cl)C(=O)N(C)C1=O	LDHA inh -45
COc1ccc(/C=C2/C(=O)NC(=O)N(c3ccccc3)C2=O)cc1CN1C(=O)c2ccccc2C1=O	none
Cc1c(C(c2ccc(Cl)cc2Cl)c2c(O)c3ccccc3oc2=O)c(=O)n(-c2ccccc2)n1C (centres undefined)	TRPV1 PAM 82
CCCCCCCCC(=O)NCc1ccc(O)c(OC)c1	TRPV1 ag 105
CN(C)C(CSS(=O)(=O)c1ccccc1)CSS(=O)(=O)c1ccccc1	none (no result: TRPV1 ag, TRPML1 agonist, TRPV1 PAM, TRPML1 inh)
CCN(CC)c1ccc(/C=C/[N+](=O)[O-])cc1	TRPV1 ag inconclusive, TRPML1 agonist 71
CCOc1ccccc1CNCCc1c[nH]c2ccccc12	none (no result: TRPV1 ag, TRPML1 agonist, TRPV1 PAM, TRPML1 inh)
COc1ccccc1C=C1C(=O)NC(=S)NC1=O	LDHA inh -57 (no result: TRPV1 ag, TRPV1 PAM)
CNC(=O)c1ccc(NC(=O)COC(=O)c2cn(C)c3ccccc23)cc1	none (no result: TRPV1 ag, TRPML1 agonist, TRPV1 PAM, TRPML1 inh)
CN1C(=O)C(=Cc2ccccc2OS(=O)(=O)c2ccccc2)C(=O)N(C)C1=O	none
O=C1/C(=C/c2ccc(N(CCCl)CCCl)cc2)Cc2ccccc21	TRPML1 agonist 73 (no result: TRPV1 ag, LDHA inh, TRPV1 PAM, TRPML1 inh)
CCCC[N+]12CCC(CC1)C(=C(c1ccccc1)c1ccccc1)C2	LDHA inh -106
CCOC(=O)C1CCCN(c2ccc([N+](=O)[O-])c3nonc23)C1 (centres undefined)	TRPV1 ag 105, TRPML1 agonist 89
O=C(O)CC1(CNC(=O)Cn2ccc3c(Cl)cccc32)CCCCC1	none (no result: TRPV1 ag, TRPML1 agonist, TRPV1 PAM, TRPML1 inh)
COC(=O)C1=Nc2ccccc2/C1=C\c1c(O)n(-c2ccc(Br)cc2)c(=O)[nH]c1=O	LDHA inh -67
O=C(CNC12CC3CC(CC(C3)C1)C2)c1ccc(Cl)cc1	LDHA inh -81 (no result: TRPV1 ag, TRPML1 agonist, TRPV1 PAM, TRPML1 inh)
O=C1NC(=O)C(=Cc2ccccc2OCCOc2ccc([N+](=O)[O-])cc2)C(=O)N1	LDHA inh -81
CN1C(=O)C(=Cc2ccccc2OCc2ccc(C(=O)O)cc2)C(=O)N(C)C1=O	LDHA inh -35
N#CC(C#N)=Cc1c[nH]c2ccccc12	none (no result: TRPV1 ag, TRPML1 agonist, TRPV1 PAM, TRPML1 inh)
NCC(=O)c1ccc(Cl)c(Cl)c1	LDHA inh -31 (no result: TRPV1 ag, TRPV1 PAM, TRPML1 inh)
Clc1ccc(Cl)c(-c2ccc(CNC3CN4CCC3CC4)o2)c1 (centres undefined)	none (no result: TRPV1 ag, TRPML1 agonist, TRPV1 PAM, TRPML1 inh)
CN1CC[C@]23c4c5ccc(O)c4OC2[C@H](O)C=CC3[C@H]1C5 (some centres undefined)	none (no result: TRPV1 ag, TRPV1 PAM)
CCOc1ccc(N2C(=O)CC(=O)NC2=O)cc1	none
CCOc1ccccc1N1C(=O)CC(=O)NC1=O	LDHA inh -30
COC1C(O)C(C)OC(OC2CCC3(C)C(CC[C@@H]4[C@@H]3CCC3(C)C(C5=CC(=O)OC5)C(O)CC43O)C2)C1O (some centres undefined)	none (no result: TRPV1 ag, TRPML1 agonist, TRPV1 PAM, TRPML1 inh)
O=C1NC(=O)C(=Cc2ccc(Oc3ccc([N+](=O)[O-])cc3)cc2)C(=O)N1	LDHA inh -33
C[N+](C)(C)CC1CCCC(C[N+](C)(C)C)C1=O (centres undefined)	LDHA inh -41 (no result: TRPV1 ag, TRPV1 PAM)
O=c1[nH]/c(=C\c2ccc(N(CCCl)CCCl)cc2)c(=O)[nH]/c1=C\c1ccc(N(CCCl)CCCl)cc1	none (no result: TRPV1 ag, TRPV1 PAM, TRPML1 inh)
Cc1ccc(/C=C2\C(=O)NC(=S)N(c3ccc(F)cc3)C2=O)s1	none
COc1cc(CNCCc2ccc3c(c2)OCO3)ccc1O	none
O=c1[nH]c(=O)n(-c2ccccc2)c(O)c1/C=C1/C(c2ccccc2)=Nc2ccccc21	TRPV1 ag inconclusive
COc1ccc(CNCCc2c[nH]c3ccccc23)cc1	none (no result: TRPV1 ag, TRPML1 agonist, TRPV1 PAM, TRPML1 inh)
O=C1NC(=O)N(c2ccccc2)C(=O)/C1=C\c1ccccc1[N+](=O)[O-]	LDHA inh -35
Cc1cccc2[nH]cc(C3=CCN(C(C)C(=O)NC4CC4)CC3)c12 (centres undefined)	none (no result: TRPV1 ag, TRPML1 agonist, TRPV1 PAM, TRPML1 inh)
C=C1C(O)(c2ccccc2)C2CC[N+]1(C)CC2 (centres undefined)	LDHA inh -38
CN1CC2(Cc3c1ccc1ccccc31)C(=O)NC(=O)N(CCc1ccccc1)C2=O (centres undefined)	none (no result: TRPV1 ag, TRPML1 agonist, TRPV1 PAM, TRPML1 inh)
COC(=O)C1=Nc2ccccc2/C1=C\c1c(O)n(-c2ccc(OC)cc2)c(=O)[nH]c1=O	LDHA inh -43
O=C(O)c1cc[c]([Hg][Cl])cc1	LDHA inh -61
CN1CCN(c2ccc(NC=C(C#N)C#N)cc2)CC1	none (no result: TRPV1 ag, TRPML1 agonist, TRPV1 PAM, TRPML1 inh)
COc1ccc(OC)c(-n2c(O)c(/C=C3\C(C)=Nc4ccccc43)c(=O)[nH]c2=O)c1	none
COc1ccc2c3c1OC1C(O)C=CC4C(C2)[N+](C)(C)CCC341 (centres undefined)	LDHA inh -72
CN1C(=O)C(=Cc2ccccc2OCCOc2ccc([N+](=O)[O-])cc2)C(=O)N(C)C1=O	none
CN(C(=O)CCl)C1CCCCC1	none (no result: TRPV1 ag, TRPML1 agonist, TRPV1 PAM, TRPML1 inh)
COc1ccc(/C=C2/C(=O)NC(=S)N(C3CC3)C2=O)cc1CN1C(=O)c2ccccc2C1=O	LDHA inh -36
C[N+](C)(C)CC1CCCc2ccccc2C1=O (centres undefined)	LDHA inh inconclusive (no result: TRPV1 ag, TRPV1 PAM)
